Assay results as given in the supplement of paper PMC9135407.
Values joined by “and” are separate entries in the source; they are usually repeats but may differ in a detail not shown here. Equal values may be shown once. Where a name gives a salt, the structure may show the parent alone. In all, about 5,800 compounds went through this assay and about 620 (11%) showed activity. The sample as a whole holds a higher share of actives than the screen did. Values without a mark were called inactive.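 Rule for the calls: active = score above a cut-off or among the top three wells of a plate; in these data no inactive exceeds 0.85.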

Test system: primary human hepatic stellate cells (donor 1)
Assay: scaled lipid accumulation score (0 = DMSO-like, 1 = nortriptyline-like); higher = stronger HSC inactivation (lipid re-accumulation), active = hit call of the paper
Details: 48 h
[1] = library stock concentration: 10 mM
[2] = library stock concentration: 1 mM
[3] = library stock concentration: 3.33 mM

## COP(=O)(OC)OC(c1ccc(Cl)cc1)P(=O)(OC)OC (stereo not given)
[1]
  scaled lipid accumulation score: ≤ -0.001

## COc1cc(C[C@H]2COC(=O)[C@@H]2Cc2ccc(O)c(OC)c2)ccc1O [Matairesinol]
[2]
  scaled lipid accumulation score: ≤ 0

## CC1(C)CC(=O)c2c(ccc(C(=O)CC(N)CO)c2N)O1 (stereo not given)
[1]
  scaled lipid accumulation score: 1.03 (active)

## CO/N=C(\C(=O)N[C@@H]1C(=O)N2C(C(=O)O)=C(CSc3nc(=O)c(O)nn3C)CS[C@H]12)c1csc(N)n1 [Ceftriaxone sodium trihydrate]
Library stock concentration: 3.1 mM
  scaled lipid accumulation score: ≤ 0
[1]
  scaled lipid accumulation score: ≤ -0.027 and 0.254

## CO/N=C(\C(=O)N[C@@H]1C(=O)N2C(C(=O)O)=C(CSc3nc(=O)c(O)nn3C)CS[C@H]12)c1csc(N)n1 [Ceftriaxone sodium]
[1]
  scaled lipid accumulation score: ≤ 0

## N#Cc1c(-c2ccccc2)no[n+]1[O-] [Furoxan]
Library stock concentration: 26.7 mM
  scaled lipid accumulation score: 1 (active)

## CCCCCC[C@@H]([C@@H](C)O)n1cnc2c(N)ncnc21 (racemic)
Library stock concentration: 18 mM
  scaled lipid accumulation score: 0.052

## CC1(C)CCC(CN2CCN(c3ccc(C(=O)NS(=O)(=O)c4ccc(NCC5CCOCC5)c([N+](=O)[O-])c4)c(Oc4cnc5[nH]ccc5c4)c3)CC2)=C(c2ccc(Cl)cc2)C1
[3]
  scaled lipid accumulation score: ≤ -0.009
[1]
  scaled lipid accumulation score: ≤ 0

## O=C1c2ccccc2-c2nc3nnnn3nc21 [PDK1/Akt/Flt Dual Pathway Inhibitor]
[3]
  scaled lipid accumulation score: 0.462

## O=S(c1ccccc1)c1ccc2nnnn2n1 (stereo not given)
[1]
  scaled lipid accumulation score: 1.3 (active)

## COC(=O)C1=CO[C@@H](O)[C@@H]2C(CO)=CC[C@H]12 [Genipin]
[3]
  scaled lipid accumulation score: ≤ 0
[1]
  scaled lipid accumulation score: 0.019 and ≤ -0.028

## CC(C)(C)C(=O)Oc1ccc(S(=O)(=O)Nc2ccccc2C(=O)NCC(=O)O)cc1 [Sivelestat sodium salt hydrate]
[1]
  scaled lipid accumulation score: ≤ -0.055

## O=C(NOCC1CC1)c1cc(Br)c(F)c(F)c1Nc1ccc(I)cc1Cl
[1]
  scaled lipid accumulation score: ≤ 0

## CC(C)(C(=O)O)c1ccc(C(O)CCCN2CCC(C(O)(c3ccccc3)c3ccccc3)CC2)cc1 (stereo not given) [Fexofenadine hydrochloride]
[1]
  scaled lipid accumulation score: ≤ -0.07 and 0.008

## CC(C)(C(=O)O)c1ccc(C(O)CCCN2CCC(C(O)(c3ccccc3)c3ccccc3)CC2)cc1 (stereo not given)
[1]
  scaled lipid accumulation score: ≤ 0

## Br.NC(=O)C(c1ccccc1)(c1ccccc1)[C@@H]1CCN(CCc2ccc3c(c2)CCO3)C1 [Darifenacin HBr]
[1]
  scaled lipid accumulation score: 1.03 (active)

## NC(=O)C(c1ccccc1)(c1ccccc1)[C@@H]1CCN(CCc2ccc3c(c2)CCO3)C1 [Darifenacin HBr]
[3]
  scaled lipid accumulation score: ≤ 0

## c1ccc(C(O[C@@H]2CCCN(CCc3ccc4c(c3)OCO4)C2)c2ccccc2)cc1 [Zamifenacin fumarate]
[1]
  scaled lipid accumulation score: 0.194

## CC(C)(C(=O)O)c1ccc(C(O)CCCN2CCC(C(O)(c3ccccc3)c3ccccc3)CC2)cc1 (stereo not given) [Fexofenadine HCl]
  scaled lipid accumulation score: ≤ 0
[3]
  scaled lipid accumulation score: ≤ 0
[1]
  scaled lipid accumulation score: 0.057

## Br.NC(=O)C(c1ccccc1)(c1ccccc1)[C@@H]1CCN(CCc2ccc3c(c2)CCO3)C1
[1]
  scaled lipid accumulation score: 0.88 (active)

## OC(CCN1CCCC1)(c1ccccc1)C1CCCCC1 (stereo not given) [Procyclidine hydrochloride]
  scaled lipid accumulation score: 0.092
Library stock concentration: 6.2 mM
  scaled lipid accumulation score: 0.569
[1]
  scaled lipid accumulation score: 0.484

## NC(=O)C(c1ccccc1)(c1ccccc1)[C@@H]1CCN(CCc2ccc3c(c2)CCO3)C1
[1]
  scaled lipid accumulation score: 0.413

## CCCC(=O)Oc1ccc2[nH]c(C(=O)c3cc4ccccc4[nH]3)cc2c1 [PDGF Receptor Tyrosine Kinase Inhibitor II]
[3]
  scaled lipid accumulation score: ≤ 0

## CC(C)(C)OC(=O)N1CCC(OCc2nc(-c3ccncc3)no2)CC1
[2]
  scaled lipid accumulation score: 0.013

## N#Cc1ccc(NCCNCC(=O)N2CCC[C@H]2C#N)nc1 [NVP DPP 728 dihydrochloride]
[1]
  scaled lipid accumulation score: ≤ 0

## CN1CC[C@]23c4ccccc4N[C@H]1[C@]21CCN(C)[C@H]3Nc2ccccc21 [Calycanthine]
  scaled lipid accumulation score: 0.246

## CCCC/C=C\CCCCCCCC(=O)OC [Myristoleic Acid methyl ester]
[2]
  scaled lipid accumulation score: ≤ 0

## Cn1cnc(=N)c2[nH]cnc21 [3-Methyladenine]
[3]
  scaled lipid accumulation score: ≤ 0
[1]
  scaled lipid accumulation score: ≤ 0

## CCCCC/C=C\C\C=C/C=C/C=C/[C@@H](SC[C@H](NC(=O)CC[C@H](N)C(=O)O)C(=O)NCC(=O)O)[C@@H](O)CCCC(=O)O [Leukotriene C4]
Library stock concentration: 100 uM
  scaled lipid accumulation score: ≤ -0.021

## Fc1ccc(C(OCCCc2cnc[nH]2)c2ccc(F)cc2)cc1
[1]
  scaled lipid accumulation score: 0.81

## Cc1nc2c(c(=O)[nH]1)CSCC2
[1]
  scaled lipid accumulation score: ≤ -0.001

## CCCCC/C=C\C/C=C\C/C=C\C/C=C\CCCC(=O)O[C@H](COCCCCCCCCCCCCCCCC)COP(=O)([O-])OCC[N+](C)(C)C [Arachidonoyl-PAF]
[2]
  scaled lipid accumulation score: ≤ -0.021

## O=C1Cc2c([nH]c3ccc(Br)cc23)-c2ccccc2N1 [Kenpaullone]
[2]
  scaled lipid accumulation score: ≤ 0
[3]
  scaled lipid accumulation score: ≤ 0
[1]
  scaled lipid accumulation score: ≤ -0.055 and 0.348

## CN1C(=O)/C(=C2\Nc3ccccc3\C2=N\O)c2ccc(Br)cc21 [GSK-3 Inhibitor IX, Control, MeBIO]
[3]
  scaled lipid accumulation score: 1.07 (active)

## COC(=O)C(N)CS (stereo not given) [Mecysteine hydrochloride]
[1]
  scaled lipid accumulation score: ≤ 0
